From paper PMC4552634, “A New Set of Chemical Starting Points with Plasmodium falciparum Transmission-Blocking Potential for Antimalarial Drug Discovery” (PLoS ONE, 2015)
Like-named read-outs stand apart in the source and are kept apart here. Screen size: about 13,000 compounds; about 3,200 (25%) showed an effect of 50% or more. This is one part of the list.

System: P. falciparum stage V gametocytes
Set-up: BacTiter-Glo ATP luminescence viability of purified stage V gametocytes in 384-well plates, per cent inhibition versus DMSO
Conditions: 48 h, 5 µM, inhibitor

SMILES | % Inhibition [%] | % Inhibition (% Inhibition) [%]
Cc1c(CNCCCNc2cc(=O)c3ccccc3[nH]2)sc(-c2ccco2)c1Br [TCMDC-141065] | -27.75 | –
CC(=O)c1ccc(Nc2c(C(N)=O)cnc3cc(-c4c(C)noc4C)ccc23)cc1 [TCMDC-136058] | -8.163 | –
Cc1nn(-c2cccc(Cl)c2)c2c1C(C(=O)c1ccc3c(c1)OCO3)CC(=O)N2 (stereo not drawn) [TCMDC-124734] | 53.61 | –
c1ccc2[nH]c(-c3ccc(-c4ccc(CNCCc5ccncc5)cc4)s3)nc2c1 [TCMDC-132843] | -16.65 | –
CCCC(C)Nc1nc(C)cc(N[C@@H](Cc2ccccc2)C(=O)Nc2ccccc2)n1 (stereo partly shown) [TCMDC-134767] | -30.62 | –
Cc1nc2ccc3ccc(CNc4ccc5c(c4)CN([C@H](CCC(=O)O)C(=O)O)C5=O)cc3c2c(=O)[nH]1 [TCMDC-138033] | 21.85 | –
CCN(CCNS(C)(=O)=O)c1ccc(N)c(C)c1 [TCMDC-125836] | 123.9 | –
COc1ccc(C[C@H](N)C(=O)N[C@H]2[C@@H](O)[C@H](n3cnc4c(N(C)C)ncnc43)O[C@@H]2CO)cc1 [TCMDC-123927] | – | 96.23
CCC(=O)c1cc(C(=O)NCCc2cccc(OC)c2)ccc1OC [TCMDC-140139] | 9.268 | –
C(=N\Nc1nccc2sc(-c3cccnc3)cc12)/c1cccnc1 [TCMDC-135297] | -1.822 | –
CCCCC(CC)NC(=O)[C@H]1CNCCN1C(=O)CCCc1ccccc1 (stereo partly shown) [TCMDC-141269] | -15.01 | –
O=C(Nc1ccccc1C(F)(F)F)NC1CCC(CN2CCC(c3c[nH]c4ccccc34)CC2)CC1 (stereo not shown) [TCMDC-140177] | – | -23.5
CC1(C)OC[C@]2(C)[C@@H](CC[C@]3(C)C4=CC(=O)CCC4CC[C@@H]23)O1 (stereo partly drawn) [TCMDC-137379] | 35.88 | –
CCN(CC)CCN(Cc1ccc(-c2ccc(C(F)(F)F)cc2)cc1)C(=O)Cn1c(CCc2cccc(C#N)c2)nc(=O)c2ccccc21 [TCMDC-140980] | 54.63 | –
O=C(/C=C/c1ccc(Cl)cc1)NCCCCCN1CCCN(C(=O)Nc2ccc(Cl)c(C(F)(F)F)c2)CC1 [TCMDC-136100] | -19.2 | –
COc1ccc(NC(=O)Nc2ccc(-c3ccccc3)cc2)cc1Cn1nc(Cl)c(N2CCCNCC2)cc1=O [TCMDC-141724] | 21.4 | –
Cc1cc(C(F)(F)F)n2nc(C3CCN(Cc4cc(C)c(O)c(C)c4)C3)cc2n1 (stereo not drawn) [TCMDC-124827] | 92.15 | –
Cn1nc(-c2ccc(S(=O)(=O)NC3CCC(CN4CCC(c5c[nH]c6ccccc56)CC4)CC3)s2)cc1C(F)(F)F (stereo not shown) [TCMDC-140174] | – | 96.23
O=C(Nc1ccccc1C(F)(F)F)NC1CCC(CN2CCC(c3c[nH]c4ccccc34)CC2)CC1 (stereo not shown) [TCMDC-140197] | – | 5.962
Cc1cc(OCCCN2CCC(NS(=O)(=O)c3ccc(C(F)(F)F)cc3)CC2)c2ccccc2n1 [TCMDC-136277] | -32.21 | –
CS(=O)(=O)c1ccc2nc(-c3cc(-c4cccc(F)c4)cnc3N)[nH]c2c1 [TCMDC-133134] | 32.71 | –
CCCCCCCC/C=C\CCCCCCCC(=O)NCc1ccc(O)c(OC)c1 [TCMDC-124289] | 45.72 | –
CCOc1c(CNCCCNc2cc(=O)c3ccccc3[nH]2)cc(I)cc1OC [TCMDC-139847] | -35.79 | –

SMILES | % Inhibition [%] | % Inhibition (% Inhibition) [%]
CCCNCc1ccc(-c2ccc(CN(CCOC)C(=O)Cc3cccnc3)cc2)nc1 [TCMDC-141528] | 108.8 | –
CCN(CC)CCCNc1ncc2c(-c3ccc(NC(=O)Nc4cc(C(F)(F)F)ccc4F)cc3)nn(C)c2n1 [TCMDC-141583] | 96.86 | –
Cc1cc(NN=Cc2ccccn2)c2cc(F)ccc2n1 [TCMDC-142020] | 16.37 | –
C(=NNc1ccnc2ccccc12)c1ccncc1 [TCMDC-142016] | -6.172 | –
CN1CCC(NCc2ccc(-c3cccc(S(=O)(=O)NCc4ccccc4)c3)cc2)CC1 [TCMDC-132238] | 104.8 | –
COc1ccc2nc(-c3cccc(C)n3)nc(Nc3ccncc3)c2c1 [TCMDC-134670] | 106.1 | –
Cc1nc2ccc(F)cc2n1C1CCN(C(=O)Cc2ccc(F)c(F)c2)CC1 [TCMDC-124794] | 73.02 | –
NC(=O)c1ccc(C(=O)Nc2cccc(-c3cccc(-c4nc5ccc(C(F)(F)F)cc5[nH]4)c3)c2)cc1 [TCMDC-132191] | 5.838 | –
Cc1cc(N2CCCC2)nc(Nc2ccc(NC(=O)C(C)(C)C)cc2)n1 [TCMDC-124716] | 77.07 | –
CC1CN(c2ccc(C(=O)NCC3CC3)cc2NC(=O)OCc2ccccc2)CC(C)O1 (stereo not drawn) [TCMDC-134641] | 11.9 | –
CCCN(CCC)C(C)CCC(C)Nc1c2ccc(Cl)cc2nc2ccc(OC)cc12 (stereo not drawn) [TCMDC-137516] | 50.36 | –
Cc1ccc(C(C)C)c(Oc2ccc3nc(N)nc(N)c3c2)c1 [TCMDC-135559] | -10.97 | –
Cc1ccc(C2(CN3CCC(NC(=O)c4[nH]ncc4Cl)CC3)CCCCC2)cc1 [TCMDC-124838] | 29.65 | –
C=CC[C@H](C[C@H](O)[C@H](Cc1ccccc1)NC(=O)c1nn(-c2ccccc2)nc1C)C(=O)NC1CCCCC1 [TCMDC-141422] | -47.48 | –
N#Cc1cccc(C(=O)NC2CCN(c3ccnc(Nc4ccc(F)cc4)n3)C2)c1 (stereo not shown) [TCMDC-133593] | 17.79 | –
CCCCNc1nccc2ccc(-c3ccncc3)cc12 [TCMDC-136490] | -10.89 | –
O=C(NCc1ccc(Cl)c(Cl)c1)c1cccc(C2CCCN(Cc3ccc4nc[nH]c4c3)C2)c1 (stereo not shown) [TCMDC-133067] | -29.33 | –
COc1ccc2nc(-c3cc(-c4ccc(NC(C)=O)cc4)cnc3N)[nH]c2c1 [TCMDC-135365] | -4.081 | –
CC(Cc1ccc(OCCN2CCN(c3ccc(Cl)cc3)CC2)cc1)NCC(O)c1cccc(C(F)(F)F)c1 (stereo not shown) [TCMDC-131530] | 29.05 | –
N#Cc1ccc(CN2CCC(Oc3ccc(NC(=O)c4ccccc4)cc3Cl)CC2)cc1 [TCMDC-133958] | 11.07 | –
O=C(NC1CCN(Cc2ccccc2)CC1)c1ccc(-c2nc3cc(Cl)c(Cl)cc3[nH]2)c(F)c1 [TCMDC-140083] | 2.132 | –
CN1CCN(CCCN(Cc2csc(-c3ccc(CNCc4ccccc4)cc3)n2)C(=O)Nc2cc(Cl)cc(Cl)c2)CC1 [TCMDC-141795] | 32.67 | –
CCc1cn2c3c(cc(C(=O)N[C@@H](Cc4ccccc4)[C@H](O)CNC4CCC4)cc13)N(C)S(=O)(=O)CC2 [TCMDC-135674] | 32.1 | –

SMILES | % Inhibition [%] | % Inhibition (% Inhibition) [%]
CC(Sc1nc(-c2ccccc2)c(-c2ccccc2)o1)C(=O)NC1CC1 (stereo not shown) [TCMDC-125313] | 34.01 | –
Cc1cc(N[C@@H](CC(C)C)C(=O)NCCc2ccccc2)nc(Nc2ccccc2)n1 [TCMDC-134742] | -5.247 | –
CCOC(=O)NC1=NC(C)(C)N(OCCCOc2cc(Cl)c(Cl)cc2Cl)C(N)=N1 [TCMDC-131741] | -6.814 | –
CNC(=O)c1cc(S(=O)(=O)N2CCN(c3ccccn3)CC2)cs1 [TCMDC-124847] | 78.13 | –
Cc1cccc2nc(-c3ccc(-c4ccc(NC(=O)C(C)CN5CCN(C)CC5)cc4)s3)[nH]c12 (stereo not shown) [TCMDC-137154] | -22.77 | –
COc1ccc(-c2ccc(NC(=O)c3cccc(C#N)c3)cc2)cc1CN1CCN(C)CC1 [TCMDC-132532] | 1.481 | –
C/C=C1\CN2CC[C@H]1C[C@H]2[C@H](O)c1ccnc2ccc(O)cc12 [TCMDC-138272] | 3.79 | –
Cc1ccc(Nc2ccnc(Nc3ccc(C)c(F)c3)n2)cc1O [TCMDC-138498] | 0.05121 | –
CCCN1CCN(CCCNC(=O)c2cc3c(Cl)nc4ccc(C)cc4c3s2)CC1 [TCMDC-124441] | 16.62 | –
CC(C)C(=O)ONC1=NC(C)(C)N(OCCCOc2cc(Cl)c(Cl)cc2Cl)C(NOC(=O)C(C)C)=N1 [TCMDC-131788] | -4.555 | –
N#Cc1cncc(-c2nc3c(N4CCC(N5CCCC5)CC4)cccc3n2CCNCc2ccccc2)c1 [TCMDC-133547] | 94.76 | –
O=C(Cc1ccccc1)NC1(c2ccccc2)CCN(CCc2c[nH]c3ccc(F)cc23)CC1 [TCMDC-131991] | 26.26 | –
COc1cccc(CNC[C@@H](O)[C@H](Cc2ccccc2)NC(=O)c2cc(N3CCCC3=O)c3[nH]cc(C(C)C)c3c2)c1 [TCMDC-132584] | -12.1 | –
CCN(CC)CCON=Cc1cc(C)c2[nH]c3ccc(OCc4ccccc4)cc3c2c1C [TCMDC-132058] | -17.27 | –
Cn1nc(-c2ccc(S(=O)(=O)NC3CCC(CN4CCC(c5c[nH]c6ccccc56)CC4)CC3)s2)cc1C(F)(F)F (stereo not shown) [TCMDC-140166] | – | 62.77
COc1ccc(C[C@H](N)C(=O)N[C@H]2[C@@H](O)[C@H](n3cnc4c(N(C)C)ncnc43)O[C@@H]2CO)cc1 [TCMDC-123493] | – | 123.8
O=C(NC1CC1)c1ccc2cc(C(=O)N3Cc4ccccc4C(c4ccccc4)C3)ccc2c1 (stereo not drawn) [TCMDC-131863] | 5.684 | –
Cc1cc(-c2ccc(S(=O)(=O)Nc3cc4c(cc3OC(C)C)CCN(C)CC4)cc2)ccc1Cl [TCMDC-141488] | 42.37 | –
O=C(NC1CCCC1)c1ccc(N2CCC(NCc3cc4cc(Cl)ccc4[nH]3)CC2)cc1 [TCMDC-124662] | -4.187 | –
Cc1ccc(NC(=O)C2CCC2)cc1-c1ccc(C(=O)NCC2CC2)cc1 [TCMDC-138709] | -25.69 | –
Fc1cccc(Cn2ncc3cc(Nc4ncnc5sc(C#Cc6ncc[nH]6)cc45)ccc32)c1 [TCMDC-135428] | -11.76 | –
